The values below come from PubChem BioAssay (EPA / NIEHS).

The source made the active and inactive calls. Rule for the calls: active = hit-call score of the fitted dose curve at least 0.9, where 1 is the maximum; inactive = score below 0.9.

Sequence of X-box-binding protein 1 (Homo sapiens) (P17861 whole entry, looked up): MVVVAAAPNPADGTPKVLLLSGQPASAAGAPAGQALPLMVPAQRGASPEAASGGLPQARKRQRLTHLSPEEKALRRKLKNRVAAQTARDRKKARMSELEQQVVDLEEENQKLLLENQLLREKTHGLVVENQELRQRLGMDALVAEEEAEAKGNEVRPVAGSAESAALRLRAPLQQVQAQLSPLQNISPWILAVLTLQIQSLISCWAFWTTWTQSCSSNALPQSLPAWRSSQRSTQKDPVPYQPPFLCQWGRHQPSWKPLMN

This assay addresses X-box-binding protein 1 (Homo sapiens) (UniProt P17861). As to the kind of experiment: ATG_Xbp1_CIS: Attagene CIS-FACTORIAL HepG2 Assay for human X-box Binding Protein 1 (XBP1) (AID 2282972). As to conditions: HepG2 XBP1 cis-element reporter, Attagene multiplex; actives raise or lower the signal. On the procedure:
ATG_CIS is a cell-based, multiplexed-readout assay that uses HepG2, a human liver cell line, with measurements taken at 24 hours after chemical dosing in a 24-well plate.ATG_Xbp1_CIS is one of 52 assay component(s) measured or calculated from the ATG_CIS assay. It is designed to make measurements of mRNA induction, a form of inducible reporter, as detected with fluorescence intensity signals by Reverse transcription polymerase chain reaction (RT-PCR) and Capillary electrophoresis technology.Data from the assay component ATG_Xbp1_CIS was analyzed into 1 assay endpoint. This assay endpoint, ATG_Xbp1_CIS, was analyzed with bidirectional fitting relative to DMSO as the negative control and baseline of activity. Using a type of inducible reporter, measures of mRNA for gain or loss-of-signal activity can be used to understand the reporter gene at the transcription factor-level as they relate to the gene XBP1. Furthermore, this assay endpoint can be referred to as a primary readout, because this assay has produced multiple assay endpoints where this one serves a reporter gene function. To generalize the intended target to other relatable targets, this assay endpoint is annotated to the dna binding intended target family, where the subfamily is basic leucine zipper.
Human liver HepG2 cells are transiently transfected with multiple reporter transcription units (MRTUs) in 6-well plates using FuGene 6 reagent (Roche; 3 ml FuGene/1 mg DNA). The MRTU constructs are regulated by a cis-regulating element (promoter). […] A major difference between the CIS and TRANS system is that in CIS activities of endogenous TFs are measured, whereas the TRANS assay evaluates changes in activities of exogenous, chimeric NR-Gal4 proteins. […] At the end of 24 hour incubation, total RNA was isolated using TriZol reagent (Invitrogen). The isolated RNA is then reverse-transcribed using oligo(dT) primer and Mo-MLV reverse transcriptase (Invitrogen) with DNAse I (Ambion) treatment for 30 min. The one-tenth of the produced cDNA was amplified by PCR using Taq DNA polymerase (Invitrogen) and two reporter sequence-specific primers. The PCR products were fluorescently labeled by primer extension with 6-arboxyfluorescein (6-FAM) 5'-labeled reporter sequence-specific primer (2 min at 95 C, 20 s at 68 C and 10 min at 72 C) and these products were digested with 5U of HpaI (New England Biolabs) for 2h at 37 C. The fragments were purified using Qiaquick PCR columns (Qiagen), analyzed on an ABI 3130xL genetic analyzer (Applied Biosystems) with peak positions identified by using a set of X-rhodamine (ROX)-labeled MapMarker1000 molecular weight standards (BioVentures). The raw capillary electrophoresis data was processed using Attagraph software (Attagene).
On to `O=C(O)CCCCCCCCCCCC(=O)O`, for which the call was inactive.
For `CCOc1ccc(NC(=O)CC(C)=O)cc1`, the result was inactive.
Same read-out and setting: the entry for `C=Cc1ccc(C(C)(C)C)cc1` is “inactive”.
As to `CCCCCCCCCCCCCCN(CCO)CCO`, the outcome was inactive.
With `CCCCCC(C=O)=Cc1ccccc1`, the outcome was inactive.
Still for that read-out and setting: to `CCCCCCCCc1ccc(S(=O)(=O)O)cc1` belongs “inactive”; to `CC/C=C\CC/C=C/CO`, “inactive”; to `Cc1ccc(OC(=O)c2ccccc2O)cc1`, “inactive”.
For the compound `C=C(C)[C@@H]1CC=C(C)C(=O)C1`, the compound was classed as inactive.
As for `CCN(CCN)c1cccc(C)c1`, the outcome was inactive.
The same measure, in the same setting: to `C[C@H](CCC(=O)NCC(=O)O)[C@H]1CC[C@H]2[C@@H]3[C@H](O)C[C@@H]4C[C@H](O)CC[C@]4(C)[C@H]3C[C@H](O)[C@]12C` belongs “inactive”.
On the same count and under the same terms, to `O=C1NC2NC(=O)NC2N1` (stereo not given) belongs “inactive”.
On the same count and under the same terms, the entry for `O=C1OC(=O)c2c(Cl)c(Cl)c(Cl)c(Cl)c21` is “inactive”.
For the compound `C=Cc1ccncc1`, the AC50 was 26.1 µM (active).
As to `NCC1CCCC(CN)C1` (stereo not given), the result was inactive.
On the same count and under the same terms, to `CCCSc1ccc2nc(NC(=O)OC)[nH]c2c1` belongs “inactive”; to `CCC1(C)NC(=O)NC1=O` (stereo not given), “inactive”.
Consider `Nc1c(S(=O)(=O)O)cc(Br)c2c1C(=O)c1ccccc1C2=O`, for which the compound was called inactive.
On the same count and under the same terms, to `CCOc1ccc(NC(=O)CC(C)O)cc1` (stereo not given) belongs “inactive”.
For the compound `Oc1c(Cl)cc(Cl)c(Cl)c1Cc1c(O)c(Cl)cc(Cl)c1Cl`, the call was inactive.
Regarding `IC(I)I`, the result was inactive.
For the compound `CC(Oc1cc(Cl)ccc1Cl)C(=O)O` (stereo not given), the call was inactive.
`O=CCc1ccccc1`: the call was inactive.
Turning to `CCCCCCCCCC(C)C=O` (stereo not given), the compound was called inactive.
On the same count and under the same terms, the entry for `COc1ccc(CCO)cc1` is “inactive”; for `CCCC(C)=O` it is “inactive”; for `COC(CC(C)CCCC(C)(C)O)OC` (stereo not given) it is “inactive”.
On the same count and under the same terms, to `O=C(O)c1ccc(O)cc1` belongs “inactive”.
Consider `CCN(CC)C(=O)N(CC)CC`, for which the result was inactive.
Turning to `CS(=O)(=O)c1ccc(Cl)cc1`, the outcome was inactive.
Same read-out and setting: to `CC(O)C1CCCCC1` (stereo not given) belongs “inactive”; to `COC(=O)c1cccnc1`, “inactive”; to `CC1=CC[C@@]23C[C@@H]1C(C)(C)[C@@H]2CC[C@H]3C`, “inactive”.
As to `O=C(Nc1ccc([N+](=O)[O-])cc1)Nc1ccc([N+](=O)[O-])cc1` (tested in a mixture with another compound), the result was inactive.
In the case of `COc1cc(Cl)c(OC)cc1N`, the call was inactive.
Still for that read-out and setting: to `C=C(CC(=O)O)C(=O)O` belongs “inactive”; to `COc1ccc(N)c([N+](=O)[O-])c1`, “inactive”.
The same measure, in the same setting: to `O=C(O)CCCCCCCCC(=O)O` belongs “inactive”; to `Nc1c(Cl)cc(Cl)cc1[N+](=O)[O-]`, “inactive”; to `CCOC(=O)COC(=O)c1cc(Oc2ccc(C(F)(F)F)cc2Cl)ccc1[N+](=O)[O-]`, “inactive”.

As usually defined, the AC50 is the concentration at which the activity in the assay is half-maximal.
